Measured values as given in PubChem BioAssay (Tox21).
Values joined by “and” are separate entries in the source; they are usually repeats but may differ in a detail not shown here. Equal values may be shown once. Inconclusive results are not listed. Active and inactive are the calls of the source. The call rests on the fitted dose curve; in most records, active means well fitted cell-killing curve with a large enough effect in the repeat runs; inconclusive means weak or mixed curves, or effect the other way; inactive means flat fitted curve, though single readings scatter.

Test: qHTS assay to identify small molecule antagonists of the androgen receptor (AR) signaling pathway using the MDA cell line in the presence of 0.5 nM R1881 - cell viability counter screen (AID 1259242); further: nearly all actives have a fitted effect of over 45% in size
Conditions: MDA-kb2 viability, CellTiter-Fluor protease fluorescence, 16 h; series mostly up to 92.4 µM; viability change, negative = cytotoxic: at the top concentration
Excerpt: U.S. Tox21 Program National Center for Advancing Translational Sciences [NCATS] NIH Chemical Genomics Center [NCGC] U.S. Environmental Protection Agency [EPA] National Institutes of Environmental Health Sciences [NIEHS] National Toxicology Program [NTP] U.S. Food and Drug Administration [FDA] Tox21 Assay Overview: Androgen receptor (AR) is an important member of the nuclear receptor family. Its signaling plays a critical role in AR-dependent prostate cancer and other androgen related diseases. Considerable attention has been given in the past decades to develop methods to study and screen for the environmental chemicals that have the potential to interfere with metabolic homeostasis, reproduction, developmental and behavioral functions. Therefore AR binding assay for screening androgen antagonists can be used to identify potential endocrine disruptors. MDA-kb2 cells (from ATCC, deposited by Wilson et al.) were used to screen for AR inhibitors against Tox21 compound libraries. These cells are human breast carcinoma cells that were stably transfected with a luciferase reporter gene under control of the MMTV promoter that contains response elements for both androgen receptor (AR) and glucocorticoid receptor (GR). The current screening for identification of AR inhibitors against Tox21 libraries used lower concentration of (0.5 nM) R1881 as a stimulator. The cytotoxicity of the Tox21 compound libraries against MDA-kb2 cell line was tested by measuring live-cell protease activity using CellTiter-Fluor assay in the same wells.
Tox21 Assay Protocol Summary: MDA-kb2 cells (cells cultured without CO2) were dispensed at 3,000 cells/well in 4 uL of culture medium into white wall/solid-bottom 1536-well plates (Corning Life Sciences, Corning, NY) using a Multidrop Combi (ThermoFisher Scientific, Waltham, MA) dispenser. After the assay plates were incubated at a 37C and 0% CO2 for 5 hr, 23 nL of compounds dissolved in DMSO, positive controls or DMSO only was transferred to the assay plate by a Pintool station (Kalypsys, San Diego, CA). The transfer of compounds was followed by the addition of 1 uL of 0.5 nM (final concentration) agonist (R1881)/culture medium using a Flying Reagent Dispenser (FRD, Aurora Discovery, San Diego, CA). The plates were incubated at 37C and 0% CO2 for 16 hr. For cytotoxicity assay, 1 uL of CellTiter-Fluor reagent (Promega Corporation, Madison, WI) was added to each well using the FRD and after 30 min incubation at 37C and 0% CO2, The fluorescence intensity was measured using ViewLux plate reader (PerkinElmer, Shelton, CT).
On the % scale 0 is the no-effect control and ±100 the full control effect; potency means the concentration at half of the fitted maximal effect.

Structure (SMILES)	viability change, negative = cytotoxic	Potency
O=C1c2ccccc2C(=O)C1C(=O)C(c1ccccc1)c1ccc(Cl)cc1 (stereo not given)	-25.1% (inactive)	–
O=C(CCCN1CCC2(CC1)C(=O)NCN2c1ccccc1)c1ccc(F)cc1	-15.9% [at 42.5 µM] (inactive)	–
N#Cc1ccccc1Cl	0.48% (inactive)	–
Clc1ccc(CCC(Cn2ccnc2)Sc2c(Cl)cccc2Cl)cc1 (stereo not given)	-18.2% [at 42.5 µM] (inactive)	–
OC(Cc1ccccc1Cl)(Cn1cncn1)C1(Cl)CC1 (stereo not given)	-0.0796% (inactive)	–
CC(=O)[O-].CC(=O)[O-].[Hg+2]	–	7.7 µM (active)
Cc1ccc(CCl)cc1	0.312% (inactive)	–
N#CCCC(Br)(C#N)CBr (stereo not given)	-15% (inactive)	–
CN(C)CCc1c[nH]c2cccc(O)c12	2.03% (inactive)	–
CS(=O)(=O)c1ccc(C(=O)C2C(=O)CCCC2=O)c([N+](=O)[O-])c1	7.8% (inactive)	–
O=[N+]([O-])c1cc(C(F)(F)F)c(Cl)c([N+](=O)[O-])c1Cl	–	27.3 µM (active)
Cl/C=C\CCl	0.1% (inactive)	–
CCCCCCCCCCCCCCCC[n+]1ccccc1	–	32 µM (active) and 24.3 µM (active) and 26.9 µM (active)
ClC1=C(Cl)[C@]2(Cl)[C@@H]3[C@@H](Cl)[C@H](Cl)C[C@@H]3[C@@]1(Cl)C2(Cl)Cl	0.841% (inactive)	–
Fc1cccc(Cl)c1CCl	-1.54% (inactive)	–
CC(=O)Nc1ccc2c(c1)Cc1ccccc1-2	2.07% (inactive)	–
CC1(C)CN=C(NN=C(/C=C/c2ccc(C(F)(F)F)cc2)/C=C/c2ccc(C(F)(F)F)cc2)NC1	–	24.3 µM (active)
CC1(C)[C@H](C(=O)O[C@H](C#N)c2cccc(Oc3ccccc3)c2)[C@@H]1/C=C(\Cl)C(F)(F)F	–	inactive
Oc1ccc(C2(c3ccc(O)cc3)CCCCC2)cc1	-3.58% (inactive)	–
Oc1cccc(-c2ccccc2)c1	0.894% (inactive)	–

Structure (SMILES)	viability change, negative = cytotoxic	Potency
CCCCCCCCCCCCBr	-7.1% (inactive)	–
N#Cc1ccccc1N	-3.05% (inactive)	–
N#CCc1ccc(Cl)cc1	2.82% (inactive)	–
S=C=Nc1cccc2ccccc12	-2.94% (inactive)	–
O=[N+]([O-])c1c2ccccc2cc2ccccc12	-7.07% (inactive)	–
c1cc[c]([Sb]([c]2ccccc2)[c]2ccccc2)cc1	3.16% (inactive)	–
CC(C)CC(C)(c1ccc(O)cc1)c1ccc(O)cc1	-3.31% (inactive)	–
Nc1ccc(Sc2ccc(N)cc2)cc1	-5.17% (inactive)	–
N#Cc1ccc(O)cc1	6.68% (inactive)	–
CCOC(=O)OC1=C(c2cc(C)ccc2C)C(=O)NC12CCC(OC)CC2 (stereo not given)	1.77% (inactive)	–
O=C/C(Cl)=C(/Cl)C(=O)O	–	inactive
Cn1[nH]nnc1=S	2.54% (inactive)	–
[Cd+2].[Cl-].[Cl-]	–	inactive
CNC(C)Cc1ccc2c(c1)OCO2 (stereo not given)	8.15% (inactive)	–
BrCBr	0.972% (inactive)	–
O=C(Cl)c1ccc(Cl)cc1	0.109% (inactive)	–
Nc1ccc(Cc2ccc(N)c(Cl)c2)cc1Cl	1.11% (inactive)	–
CSCCCN=C=S	-12.7% (inactive)	–
C[C@]12CC[C@H]3[C@@H](CCC4=CC(=O)CC[C@@]43C)[C@@H]1CC[C@@H]2O	0.772% (inactive)	–
CCSC(C)CC1CC(=O)C(/C(CC)=N/OC/C=C/Cl)=C(O)C1 (stereo not given)	5.89% [at 42.5 µM] (inactive)	–
